# Experimental data from PubChem BioAssay.
# Experiment: small-molecule microarray binders of probe aLefty2, primary screen, biochemical, biotinylated probe, 635/667 nm fluorescence (AID 1094);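 also: score merges spot fluorescence near 667 nm with spot signal-to-noise ratio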
# Details: higher = more signal
row,Compound,composite z-score
1,COc1ccc(O[C@H]2C=C[C@@H](c3ccccc3)O[C@@H]2CON=CC[C@@H]2C=C[C@H](OC(C)=O)[C@@H](COC(C)=O)O2)cc1,-0.107
2,CO[C@H]1COC(=O)CC=C[C@@H](C)[C@H](NS(=O)(=O)c2ccc(C)cc2)COC(=O)CCC[C@@H]1C,-0.122
3,CON=CC[C@@H]1C=C[C@H](OC(C)=O)[C@@H](COC(C)=O)O1,0.253
4,C=COC[C@@H]1CN2[C@@H](CC[C@@H](C)[C@@H]2c2ccc(Br)cc2)C(=O)O1,-0.0769
5,O=C1[C@H]2[C@H]3[C@H](O)[C@H](O)CC(=NOCc4ccccc4)[C@@H]3CC[C@H]2C(=O)N1Cc1ccc2c(c1)OCO2,-0.17
6,COC(=O)NCC=Cc1nc(CCCO)co1,-0.0139
7,CO[C@H]1COC(=O)CC=C[C@H](C)[C@@H](OC)COC(=O)[C@@H](C)COC(=O)CC=C[C@@H]1C,-0.235
8,COC(=O)[C@@H]1CC[C@H](C)[C@@H](c2ccc(C)cc2)N1C(=O)c1ccc(C=NOC[C@@H](C)[C@H](OCc2ccccc2)C(C)C)cc1,-0.244
9,COC(=O)CC=C[C@@H](C)[C@@H](C=NO[C@@H]1O[C@H](COC(C)=O)[C@@H](OC(C)=O)[C@H](OC(C)=O)[C@H]1OC(C)=O)NS(=O)(=O)c1ccc(C)cc1,-0.134
10,CCOC(=O)[C@H](CC(C)C)NC(=O)CCC1CC(OC(=O)NCc2cccc3ccccc23)CC2(CCCC(COC(=O)NCCOc3ccccc3)O2)O1 (stereo partly specified),-0.177
11,COc1cccc([C@H]2Oc3ccc(OC)cc3C(=NO[C@@H](C)c3cn([C@H](CO)Cc4ccccc4)nn3)[C@@H]2O)c1,-0.21
12,COC(=O)CC=C[C@@H](C)[C@@H](C=NOC[C@H]1O[C@H](c2ccccc2)C=C[C@@H]1Oc1ccc(OC)cc1)NS(=O)(=O)c1ccc(C)cc1,-0.0785
13,C=CC1=C[C@H](O)[C@@H]2O[C@@H]2C12OCCCO2,-0.244
14,COC(=O)CC=C[C@@H](C)[C@H](OCc1cccc(-c2ccccc2)c1)C1CCCCC1,-0.321
15,CC(C)CON=C1C[C@@H](O)[C@@H](O)[C@@H]2[C@@H]3C(=O)N(Cc4ccc5c(c4)OCO5)C(=O)[C@@H]3CC[C@H]12,-0.2
16,COc1ccc(O[C@H]2C=C[C@@H](c3ccccc3)O[C@@H]2CON=C(C)C)cc1,0.175
17,COC(=O)CC=C[C@@H](C)[C@@H](C=NOC(C)CN1CCCc2nc(C)c(C)cc21)OC (stereo partly specified),-0.165
18,CC(C)(C)N1C(=O)[C@H]2[C@H]3[C@H](O)[C@H](O)CC(=NO[C@@H]4O[C@H](CO)[C@@H](O)[C@H](O)[C@H]4O)[C@H]3CC[C@H]2C1=O,-0.0603

row,Compound,composite z-score
1,C#CCCCON=C1C[C@@H](O)[C@@H](O)[C@@H]2[C@@H]3C(=O)N(C(C)(C)C)C(=O)[C@@H]3CC[C@H]12,0.599
2,CCOC(=O)NN=C1C[C@@H](O)[C@@H](O)[C@@H]2[C@@H]3C(=O)N([C@@H](C)c4ccccc4)C(=O)[C@@H]3CC[C@H]12,-0.0458
3,COC(=O)[C@@H]1CC[C@H](C)[C@@H](c2ccc(C)cc2)N1C(=O)c1ccc(C=NO[C@H](C)c2cn([C@H](CO)Cc3ccccc3)nn2)cc1,0.0943
4,CCOC(=O)CCN1C(=O)[C@H]2[C@H]3[C@H](O)[C@H](O)CC(=NNC(=O)OCc4ccccc4)[C@@H]3CC[C@H]2C1=O,-0.23
5,CC(C)=CCCC(C)=CCON=C1C[C@@H](O)[C@@H](O)[C@@H]2[C@@H]3C(=O)N(c4ccc(F)cc4F)C(=O)[C@@H]3CC[C@@H]12,0.0054
6,CCc1cc2c(nc1CC)CCN(CCC(C)=NO[C@H](C)c1cn([C@H](CO)Cc3ccccc3)nn1)C2,0.0336
7,COC(=O)[C@H](C)NC(=O)CCC1CC(OC(=O)NCCc2ccc(F)cc2)CC2(CCCC(COC(=O)NCCC(C)C)O2)O1 (stereo partly specified),-0.209
8,CCN1C(=O)[C@@H]2[C@H]3C(=CC[C@@H]2C1=O)C1(OCCCO1)[C@H]1O[C@H]1[C@H]3O,-0.16
9,CCCNC(=O)OC[C@H]1O[C@H](CCON=C(C)CCN2CCc3nc(CC)c(CC)cc3C2)C=C[C@@H]1Oc1ccc(OC)cc1,-0.0539
10,COc1cccc([C@H]2Oc3ccc(OC)cc3C(=NO[C@H](C)c3cn([C@H](CO)Cc4ccccc4)nn3)[C@@H]2O)c1,-0.126
11,Cc1ccc(S(=O)(=O)n2c3ccccc3c3nnc(C(=O)c4ccccc4)nc32)cc1,-0.122
12,CCOC(=O)[C@H](Cc1ccccc1)NC(=O)CCC1CC(OC(=O)NCc2ccc3c(c2)OCO3)CC2(CCCC(COC(=O)NCCc3ccccc3OC)O2)O1 (stereo partly specified),-0.112
13,Cn1c(=O)n2n(c1=O)[C@H]1[C@H](O)[C@@H]3O[C@@H]3C(=O)[C@H]1CC2,-0.13
14,C[C@@H]1CC[C@H]2C(=O)O[C@@H](Cc3ccccc3)CN2[C@H]1c1ccc(Br)cc1,-0.0258
15,CCOC(=O)[C@H](CC(C)C)NC(=O)CCC1CC(OC(=O)NCCc2ccc(F)cc2)CC2(CCCC(COC(=O)NCCc3ccc(Cl)cc3)O2)O1 (stereo partly specified),-0.0021
16,CO[C@H]1COC(=O)[C@H](C)NC(=O)CC=C[C@@H](C)[C@H](OC)COC(=O)[C@@H](OCc2ccccc2)C=C[C@@H]1C,-0.166
17,C#CCCCON=C1C[C@@H](O)[C@@H](O)[C@@H]2[C@@H]3C(=O)N(c4ccc(F)cc4F)C(=O)[C@@H]3CC[C@H]12,-0.226
18,O=C1C[C@@H](O)[C@@H](O)[C@@H]2[C@@H]3C(=O)N(Cc4ccc5c(c4)OCO5)C(=O)[C@@H]3CC[C@H]12,-0.136
